Reference: PubChem BioAssay

assay: FRG1 promoter luciferase signal modulators, primary screen, FRG1 inhibition for FSHD, cell-based, C2C12 myotubes, firefly/Renilla luciferase, luminescence (AID 1084); conditions: higher = more signal, called active from +8 up or from −8 down

z-score, inactive:
O=C1C2C=CC(C(O)c3ccc([N+](=O)[O-])cc3)N(Nc3ccccc3)C2C(=O)N1c1ccccc1 (stereo not given) -0.699
CC(=O)NCCCC[C@@H]1NC(=O)[C@H]2C[C@@H](C(=O)NCCCCCC[N+](C)(C)C)[C@@H](c3ccc(O)cc3)N2C1=O 5.36
CCCC[C@H]1OB(O)C[C@H]2C1=C(COC)C[C@H]1C(=O)C=CC(=O)[C@H]12 0.254
C[C@@H](OCc1ccccc1)C1NC(=O)[C@@]23C(=O)N[C@@H](Cc4ccccc4)C2[C@H](C)[C@@]2(C)O[C@H]2C3/C=C/C/C=C\CNC(=O)[C@H](Cc2ccccc2)NC1=O (stereo not given in full) 3.33
C=CCC(OC(C)=O)[C@@H]1[C@@H](N(Cc2ccc(-c3cccc(C(F)(F)F)c3)o2)C(=O)c2cccc3ccccc23)c2cc(OCCCO)ccc2N1C(=O)c1ccc2ccccc2c1 (stereo not given in full) 0.141
COCCn1c(C(=O)N2CCCC2)cc2c1C[C@H]1CN(C(=O)c3ccccc3)[C@@](Cc3ccccc3)(C(=O)OC)[C@@H]21 2.7
C=CC[C@@]12N=C(c3ccc(OCCCO)cc3)O[C@@H]1c1ccccc1N(Cc1ccccc1)C2=O -3.36
C[C@]1(C(=O)NCC(F)(F)F)c2ccccc2C(=O)N(Cc2ccc(OC(F)(F)F)cc2)[C@H]1c1ccc(CO)cc1 -3.89
O=C1N(CCS(=O)(=O)c2ccccc2)c2ccccc2[C@@H]2OC(c3ccc(OCCCO)cc3)=N[C@]12CCS(=O)(=O)c1ccccc1 -3.3
CN(C)CCCC[C@@H]1NC(=O)[C@@H]2C[C@H](C(=O)NCCCCCCNC(=O)CS)[C@H](c3cccc(OCCO)c3)N2C1=O -0.786
[N-]=[N+]=Nc1ccccc1[C@@H]1OC(c2ccc(OCCCO)cc2)=N[C@]1(Cc1ccccc1)C(N)=O 0.377
C=CC[C@]1(C(=O)N(C)C)COC(c2ccc(OCCCO)cc2)=N1 0.233
O=C1O[C@@H](c2ccccc2)[C@@H](c2ccccc2)N2[C@@H](c3ccc(O)cc3)[C@]3(C(=O)Nc4ccc(C#CC5=CCCCC5)cc43)[C@@H](C(=O)N3CCCCCCC3)[C@H]12 -1.38
CCCCC(=C=CC[C@@H](O)c1cccc(OCCO)c1)C[C@@H](O)COCc1ccccc1 -2.47
[N-]=[N+]=NCc1ccccc1C[C@]1(C(=O)O)COC(c2ccc(OCCCO)cc2)=N1 0.277
COC(=O)[C@]1(CO)N=C(c2ccc(OCCCO)cc2)O[C@@H]1c1ccccc1CN=[N+]=[N-] 1.7
COc1ccc(NN2C(C(O)c3cc(C(F)(F)F)cc(C(F)(F)F)c3)C=CC3C(=O)N(C4CCCCC4)C(=O)C32)cc1 (stereo not given) -0.68
CN(C)CCCC[C@@H]1NC(=O)[C@H]2C[C@@H](C(=O)NCc3ccc(F)cc3)[C@@H](c3ccc(O)cc3)N2C1=O 1.07
CCCC=C(CCC)[C@@H](NC(=O)c1ccccc1)c1ccc(C(=O)OC)cc1 3.19
C=CCC(OC(C)=O)[C@@H]1[C@@H](N(Cc2cccc3ccccc23)C(=O)c2cccc3ccccc23)c2cc(OCCCO)ccc2N1C(=O)Cc1ccc2ccccc2c1 (stereo not given in full) -1.89
C=C(COC)/C(=C/C[C@@H](OC(C)=O)c1ccccc1OCCO)c1cc(C(=O)OC)ccc1OC -0.657
CO[C@H]1O[C@H](CO)[C@@H](OC(=O)Nc2ccc(C(F)(F)F)cc2)[C@H](OC(=O)Nc2ccccc2-c2ccccc2)[C@@H]1OC(=O)Nc1ccccc1-c1ccccc1 -0.228
CCOC(=O)C[C@H]1[C@H](OC(=O)c2ccc(-c3ccccc3)cc2)[C@@H](NC(=O)CC(C)C)c2cc(OCCCO)ccc2N1C(=O)Cc1ccc(OC)cc1 -0.33
CCOC(=O)C[C@H]1[C@H](OC(=O)c2cc3ccccc3oc2=O)[C@@H](NC(=O)C2CCCCC2)c2cc(OCCCO)ccc2N1C(=O)Cc1ccc(OC)cc1 0.198
N#Cc1ccc(C(O)C2C=CC3C(=O)NC(=O)C3N2Nc2ccccn2)cc1 (stereo not given) -0.0581
O=C1C2C=CC(C(O)c3cccs3)N(Nc3ccccc3)C2C(=O)N1c1ccccc1 (stereo not given) -1.49
COC(=O)[C@@]1(Cc2ccc(OC)cc2)[C@H]2c3cc(C(=O)N4CCCC4)n(CCc4ccc(OC)c(Br)c4)c3C[C@H]2CN1C(=O)c1ccccc1 1.25
CO[C@H]1O[C@H](CO)[C@@H](OC(=O)Nc2ccc(C(F)(F)F)cc2)[C@H](OC(=O)Nc2ccccc2-c2ccccc2)[C@H]1OC(=O)Nc1ccccc1-c1ccccc1 2.53
CCOC(=O)C1=C(C(=O)OCC)N(S(=O)(=O)CC[Si](C)(C)C)[C@H](c2ccccc2)CC1 -2.55
CC(C)C(=C=CC[C@@H](O)c1ccccc1OCCO)C[C@@H](O)c1cc(Cl)cc(Cl)c1O -1.95
COc1ccc(C#Cc2ccc3c(c2)[C@]2(C(=O)N3)[C@H](C(=O)Nc3nc4ccccc4s3)[C@H]3C(=O)O[C@H](c4ccccc4)[C@H](c4ccccc4)N3[C@@H]2c2ccc(OCCO)cc2)cc1 4.94
CC(=O)n1cc(C(O)C2C=CC3C(=O)N(c4ccccc4)C(=O)C3N2Nc2ccccc2F)c2ccccc21 (stereo not given) 0.625
COCCOC(=O)N1C(=O)[C@@]2(c3cc(C#CC4(O)CCCCCC4)ccc31)[C@H](c1ccc(OCCO)cc1)N1[C@H](c3ccccc3)[C@H](c3ccccc3)OC(=O)[C@H]1[C@@H]2C(N)=O 0.11
COc1cc2c(cc1O)C(c1ccc(CN3CCCC3)cc1)N(Cc1ccc([N+](=O)[O-])o1)CC2 (stereo not given) 1.06
COc1ccc(CCNC(=O)[C@@]2(C)c3ccccc3C(=O)N(Cc3cc(C(F)(F)F)cc(C(F)(F)F)c3)[C@H]2c2ccc(CO)cc2)cc1 -1.62
